Compounds without any hit were thinned out: in the full panel of roughly 79,000, 15% have a hit. Cut-off read from the data, not from the text of the source: active = growth inhibition above about 70%; inactive = the rest.
Columns and labels:
[1] = NCI Yeast Anticancer Drug Screen. Data for the rad50 strain (AID 155);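 note: 0% = growth of vehicle-only cultures of the same strain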; settings: S. cerevisiae rad50 strain growth inhibition; at 50.0 µM; active compounds read high
Procedure, shortened: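 Relative growth inhibition (compound vs vehicle) was measured in yeast with a defined repair-gene alteration.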

[2] = NCI Yeast Anticancer Drug Screen. Data for the mec2-1 strain (AID 157); settings: S. cerevisiae mec2-1 strain, at 50.0 µM, active compounds read high
Procedure, shortened: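 Using mec2-1 yeast: add compound, measure growth, express inhibition versus vehicle-treated cultures.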

[3] = NCI Yeast Anticancer Drug Screen. Data for the sgs1 mgt1 strain (AID 161);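 note: 0% = growth of cultures given vehicle only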; settings: S. cerevisiae sgs1 mgt1 strain, at 50.0 µM, active compounds read high
Procedure, shortened: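 Compounds are added to genetically altered yeast, and growth is compared with cultures given vehicle alone to give percent inhibition.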

[4] = NCI Yeast Anticancer Drug Screen. Data for the cln2 rad14 strain (AID 165);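 note: 0% = growth equal to vehicle treated cultures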; settings: S. cerevisiae cln2 rad14 strain, at 50.0 µM, active compounds read high
Procedure, shortened: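 Yeast strain cln2 rad14, bearing defects in cell cycle control and DNA repair, serves as the test system; values reflect growth inhibition compared with vehicle.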

[5] = NCI Yeast Anticancer Drug Screen. Data for the bub3 strain (AID 167); settings: S. cerevisiae bub3 mutant strain, at 50.0 µM, active compounds read high
Procedure, shortened: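 Screening used yeast with an engineered genetic alteration affecting cell cycle control. Compound-exposed cultures were compared with vehicle cultures, and reduced growth was taken as inhibition.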

[6] = NCI Yeast Anticancer Drug Screen. Data for the mlh1 rad18 strain (AID 175); settings: S. cerevisiae mlh1 rad18 strain growth inhibition; at 50.0 µM; active compounds read high
Procedure, shortened: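 Steps: expose repair-defective yeast to compound; measure growth; express inhibition against vehicle-treated controls.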

Measured: growth inhibition

O=C(c1ccccc1)c1cc(Cl)ccc1NCC(O)COc1ccc(Cl)cc1 (stereo unspecified)
inactive: [1] -12.8% | [2] 7.05% | [3] -33% | [4] -12.6% | [5] -0.45% | [6] -10.1%

COC(=O)C(O)c1ccc(C(C)C)cc1 (stereo unspecified)
inactive: [1] -34.5% | [2] -18.6% | [3] -13.9% | [4] -33.2% | [5] -26.4% | [6] -9.2%

CC(=O)N(C)N=Nc1ccc(C(F)(F)F)cc1
inactive: [1] -7.7% | [2] -12.7% | [3] -9% | [4] -30.1% | [5] -5.8% | [6] -4.5%

Cc1cccc(Cl)c1NC(=O)c1cccc(C(=O)Nc2c(C)cccc2Cl)c1
inactive: [1] 9.3% | [2] 4.45% | [3] 15.4% | [4] -30.3% | [5] -2.5% | [6] 27.6%

Cc1ccc(OC(=O)NC(C)(C)C)cc1
inactive: [1] 0.8% | [2] -18.9% | [3] 11.2% | [4] -35.1% | [5] 11.8% | [6] -12.5%

CC(=O)OCC1OC(OC(C)=O)C(NC(=O)C(C)NC(=O)OCc2ccccc2)C(OC(C)=O)C1OC(C)=O (stereo unspecified)
inactive: [1] 37.1% | [2] 6.9% | [3] 16.2% | [4] 11.6% | [5] -1.05% | [6] 14.6%

COc1cc([C@H]2CC(=O)C[C@H](c3cc(OC)c(OC)c(OC)c3)C23C(=O)c2ccccc2C3=O)cc(OC)c1OC
inactive: [1] -3% | [2] 11.9% | [3] -8.7% | [4] 29.5% | [5] 0.45% | [6] 7%

Nc1ccc(S(=O)(=O)O)cc1
inactive: [1] -20.6% | [2] 3.85% | [3] 2.35% | [4] -29.3% | [5] -6.75% | [6] -2.55%

CN(C)c1ccc(/C(=N\O)C(=O)O)cc1
inactive: [1] -15.2% | [2] -13.3% | [3] -2.2% | [4] -9.1% | [5] 0.1% | [6] 1.55%

C/C(=N/N(C)C)c1ccc(C)cc1
inactive: [1] 20.3% | [2] -5.75% | [3] 3.25% | [4] -26.9% | [5] 0.6% | [6] 12.5%

CN(C)Cc1cc(C=O)cc(CN(C)C)c1O
inactive: [1] 10.3% | [2] 4.6% | [3] -29.2% | [4] 13.4% | [5] 10.7% | [6] 5.8%

Cc1nc(Nc2ccccc2Cl)sc1C(=O)CC(=O)C(N)=O
inactive: [1] 37.1% | [2] 20.9% | [3] 39.4% | [4] 24.1% | [5] 2.7% | [6] 48.6%

CC(Br)CNC(=O)c1ccc([N+](=O)[O-])cc1 (stereo unspecified)
inactive: [1] -0.65% | [2] 17.3% | [3] 3.6% | [4] -4.35% | [5] 9.75% | [6] 13.3%

CSc1nc(C)c(CCOC(C)=O)c(Cl)n1
inactive: [1] -18.1% | [2] -19.4% | [3] -16.2% | [4] -0.25% | [5] 17.1% | [6] 4.25%

CCCCCN(CCCCC)C(=O)C(C)Br (stereo unspecified)
inactive: [1] -3.6% | [2] -12.9% | [3] 12.8% | [4] -12.9% | [5] 44.9% | [6] 3.1%

CCC(=O)Oc1ccc(C(OC(=O)CC)OC(=O)CC)cc1OC
inactive: [1] -9.1% | [2] -9.1% | [3] 11.8% | [4] -20.2% | [5] 9.45% | [6] 8.05%

CC(C)(C)c1ccc(C(=O)N2CCOC23CCCCC3)cc1
inactive: [1] -11.7% | [2] -20.1% | [3] 7.25% | [4] 3.2% | [5] 17.1% | [6] -38.5%

O=C(O)CCN1CCSC1=O
inactive: [1] 7.15% | [2] 12.6% | [3] -4.3% | [4] 3.75% | [5] 2.35% | [6] 1.8%

CC1(C)N=C(N)N=C(N)N1c1cccc(CSc2ccccc2)c1
inactive: [1] -14.2% | [2] -11.8% | [3] -20.8% | [4] 7.2% | [5] -18.1% | [6] -19.6%

Nc1ncnc2c1ncn2-c1ccccc1
inactive: [1] 4.05% | [2] 2.95% | [3] -2.05% | [4] 9.7% | [5] 9.85% | [6] -17.4%

CC(=O)n1[nH]c(=O)n(-c2ccccc2)c1=O
inactive: [1] -23% | [2] -20.1% | [3] -17.9% | [4] 10.1% | [5] -26.1% | [6] -24.5%

Cc1nc2[nH]ncn2c(=O)c1CCCl
inactive: [1] 20.9% | [2] -31.9% | [3] -11.9% | [4] -7.55% | [5] 8.1% | [6] 9.4%

CC(NCc1c(O)ccc2c(-c3ccccc3)cc(=O)oc12)C(=O)O (stereo unspecified)
inactive: [1] -39.4% | [2] -19.1% | [3] -32.6% | [4] 4.35% | [5] -4.95% | [6] -14.8%

CCCCCCc1c(C)nc(N)[nH]c1=O
inactive: [1] 7.55% | [2] -3.85% | [3] -13.4% | [4] -67.7% | [5] 10% | [6] -1.05%

CC(=O)OC1CC(O)C23COC(O)C1(C)C2CC(O)C1(C)C3C(=O)C(O)C2(C)C(c3ccoc3)CC3OC321 (stereo unspecified)
inactive: [1] -9.9% | [2] 2.75% | [3] -11.3% | [4] 0.2% | [5] -2.2% | [6] -37.7%

Nc1ccc2c(c1)C(=O)c1ccccc1C2=O
inactive: [1] 4.4% | [2] -1.55% | [3] -12.9% | [4] 6.55% | [5] 8.95% | [6] -0.55%

CC1=CCC(=O)O1
inactive: [1] 2.15% | [2] 8.2% | [3] -1.7% | [4] 12.2% | [5] -7.75% | [6] 15.3%

CC1CC2=Cc3c(O)c(O)cc(O)c3C(=O)C2=CO1 (stereo unspecified)
inactive: [1] -5.5% | [2] -31.7% | [3] -19.7% | [4] -11.6% | [5] -5.7% | [6] -19.1%

C=CCN1C(=O)NC(=O)C1c1ccsc1 (stereo unspecified)
inactive: [1] -14.7% | [2] -0.25% | [3] -22.2% | [4] -34.2% | [5] -1.45% | [6] 2.6%

COc1cc2ccc(/C=C/C(=O)c3ccc4c(c3)OCO4)cc2cc1OC
inactive: [1] -7.3% | [2] -3.75% | [3] 3.25% | [4] 22.4% | [5] 6.4% | [6] -4.65%

C=CS(=O)(=O)CCCCCCCCCCCCCCCCCC
inactive: [1] -2.35% | [2] 10.7% | [3] -18.4% | [4] -12.8% | [5] 5.3% | [6] 8.9%

C/C(=C1/N=C(c2cc([N+](=O)[O-])ccc2Cl)N(c2ccc(Br)cc2)C1=O)c1cc2ccccc2oc1=O
inactive: [1] 35.3% | [2] 17.7% | [3] 15.7% | [4] 14.1% | [5] 9.35% | [6] 19.8%

C/C=C\C(=O)OC1CCC(C2CCCCC2)CC1 (stereo unspecified)
inactive: [1] 25.3% | [2] 9.3% | [3] 14.8% | [4] 1.25% | [5] 56.6% | [6] -2.15%

O=C(/C=C/c1ccc(Cl)cc1)c1ccccc1O
inactive: [1] -9.15% | [2] 9.8% | [3] -6.05% | [4] -10.8% | [5] -1.25% | [6] 11.1%

CC1(C)OC2OC(COC(=O)c3ccc([N+](=O)[O-])cc3)C3OC(C)(C)OC3C2O1 (stereo unspecified)
inactive: [1] -13.6% | [2] -8.45% | [3] -8.85% | [4] -28.1% | [5] 0.85% | [6] -25.4%

COc1cccc2cc(C(=O)Nc3ccccc3)c(=N)oc12
inactive: [1] 2.75% | [2] 12.7% | [3] -31% | [4] 9.3% | [5] -37.9% | [6] -43%

NC(N)=N/N=C/c1c(-c2ccc(Cl)cc2)nc2n1CCS2
inactive: [1] -36.6% | [2] -51.6% | [3] -18% | [4] -10.9% | [5] -5.05% | [6] -25.2%

CC1C2c3ccccc3C(c3ccccc32)C1CN1C(CCO)COC1c1ccccc1 (stereo unspecified)
inactive: [1] 4.05% | [2] 8.9% | [3] -3.25% | [4] -1.75% | [5] 1.4% | [6] 7.6%

COc1ccccc1NC(=O)C(=O)C(c1cnc2ccc([N+](=O)[O-])cc2n1)[N+](=O)[O-] (stereo unspecified)
inactive: [1] 16.2% | [2] -3.4% | [3] 6.3% | [4] 18.5% | [5] 7.6% | [6] -0.2%

COc1cccc(C=O)c1[O-].COc1cccc(C=O)c1[O-].[Zn+2]
inactive: [1] 52.4% | [2] 17.9% | [3] 56.7% | [4] 32.2% | [5] 11.8% | [6] 66%

CN(C)CCNC(=O)c1ccc(NC(=O)c2nc([N+](=O)[O-])cn2C)cc1
inactive: [1] -14.2% | [2] 10.6% | [3] 4.9% | [4] -22.6% | [5] -8.5% | [6] -31.6%
